# AmpC detergent: blocks E. coli AmpC beta-lactamase in detergent assay; P00811; AmpC hydrolysis of nitrocefin, absorbance 480 nm, 0.01% Triton; Potency, µM (titrated, usually from 114 µM), for inactives: top-dose activity change, negative = inhibition, most hits filed as inhibitors; actives 0.041% (n = 370,000); AID 485294;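 note: potency is the fitted concentration of half-maximal effect; 0% = no-compound wells and -100% = no-enzyme wells; nearly all actives have a fitted effect of over 25% in size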
# Target sequence (P00811 whole entry, looked up): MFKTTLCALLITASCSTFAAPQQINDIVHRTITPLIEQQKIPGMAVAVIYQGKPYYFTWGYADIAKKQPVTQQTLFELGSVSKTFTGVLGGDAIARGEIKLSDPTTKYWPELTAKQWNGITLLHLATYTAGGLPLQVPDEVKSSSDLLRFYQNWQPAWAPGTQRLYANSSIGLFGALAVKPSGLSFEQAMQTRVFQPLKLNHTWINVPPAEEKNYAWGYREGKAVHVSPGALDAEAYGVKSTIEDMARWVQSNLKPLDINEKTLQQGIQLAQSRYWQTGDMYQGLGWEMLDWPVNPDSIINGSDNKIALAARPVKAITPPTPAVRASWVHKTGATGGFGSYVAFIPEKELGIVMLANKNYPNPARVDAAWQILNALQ
#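 AmpC (5.3 nM in the dispensed reagent) in 20 mM phosphate pH 7.0 with 0.01% (detergent screen) or 0.0001% Triton X-100 was preincubated with compounds for 15 min at room temperature. Nitrocefin was then added from an 800 uM solution, and hydrolysis was followed at 480 nm.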
# AmpC inh no detg: AmpC beta-lactamase inhibition without detergent | P00811 | AmpC nitrocefin hydrolysis, absorbance 480 nm, 0.0001% Triton | Potency, µM (doses to about 57.1 µM), for inactives: at the highest dose activity change, negative = inhibition, most hits filed as inhibitors | actives 0.52% (n = 330,000) | AID 485341;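 note: potency is the fitted concentration of half-maximal effect; plate controls were no compound for no effect and no enzyme for full effect; nearly all actives have a fitted effect of over 20% in size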
#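 20 mM phosphate pH 7.0 + 0.01% (detergent screen) or 0.0001% Triton X-100; 5.3 nM AmpC reagent; cpd preinc 15 min RT; nitrocefin (800 uM stock) to start; A480 q20 s × 4 min; Activity was normalised to no-enzyme and no-compound control wells.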
# HCMV inh: blocks human cytomegalovirus replication | HFF cells, HCMV-luciferase reporter, 72 h; stronger effect = lower value | activity change, negative = inhibition, % at 57.5 µM | actives 4.5% (n = 410,000); in the data active = activity change below about -60%; inconclusive = no clear call, values can overlap the other calls; inactive = above about -39%
#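 Inhibition of viral replication was scored as loss of reporter luminescence in HFFs infected with HCMV-luciferase (MOI 1 PFU/cell) for 72 h; compounds tested at 2 doses, normalized to buffer and Salinomycin controls.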
# FMDV antiviral: foot and mouth disease virus antiviral activity; actives 1.2% (n = 410,000); FMDV antiviral cell-based qHTS; Potency, µM (top dose mostly 57.9 µM), for inactives: top-dose activity change, negative = inhibition, usual class: inhibitors; calls by dose curve; tested in HEK293T cells; note: read-out not given here; potency is the fitted concentration of half-maximal effect; nearly all actives have a fitted effect of over 45% in size
# HCV inh: HCV inhibition; Huh7.5.1 HCVcc-Cre infection, luciferase reporter, 44 h; Potency, µM (titrated, usually from 41.8 µM), for inactives: top-dose activity change, negative = inhibition, usual class: inhibitors; actives 3.4% (n = 340,000); AID 651820; note: potency is the fitted concentration of half-maximal effect
#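 After 44 h co-culture of compound, cells and HCVcc-Cre (~0.5 moi), substrate is added for 15 min at room temperature and luciferase measured over 15 sec. Cells were seeded at 1,000/well and pre-cultured 4 h.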
# An asterisk follows results filed as active; ? = inconclusive; . = no result given; ! = not confirmed by another sample; [ ] = another dose, or the depositor's remark. Hits are enriched below; roughly 7.3% of the tested compounds scored in any of these assays. Unless noted, calls come from the whole dose curve; as a rule, active = well fitted curve in the direction sought with a large enough effect; inconclusive = small, poorly fitted or top-dose-only effect, or another doubt; inactive = no such curve, though single readings can be large; an effect the other way counts as inactive or inconclusive. Unless noted, % is set by controls: 0 for no effect and ±100 for the full control effect.
SMILES,AmpC detergent,AmpC inh no detg,HCMV inh,FMDV antiviral,HCV inh
Cc1cc(Cl)ccc1OCC(=O)Nc1nc(-c2cccnc2)cs1,9%,-19%,0,-8%,10%
O=C1CSC(=S)N1/N=C/c1ccc(Cl)c([N+](=O)[O-])c1,5%,13µM*,.,.,.
Nc1c(C(=O)Nc2cccc(C(F)(F)F)c2)c2ccccn2c1C(=O)c1ccccc1,20%,.,2,-20%,.
CCOc1ccc(Oc2ccccc2NS(=O)(=O)c2ccc(CCC(=O)O)cc2)cc1,-4%,-28%,-64*,?,-15%
CC(=O)c1ccccc1NC(C(=O)NC1CCCCC1)c1ccccc1F (stereo not drawn),.,.,-11,.,.
Cc1c(NC(=O)Nc2cccs2)cccc1[N+](=O)[O-],0%,-28%,-72*,15%,?
COc1ccccc1Cc1nc2ccccc2nc1SCC(=O)N1CCN(c2ccccc2)CC1,25%,.,8,0%,.
O=S(=O)(c1ccccc1)c1cnn2c(C(F)(F)F)cc(-c3ccc(F)cc3)nc12,-4%,-20%,4,11%,-15%
CCCS(=O)(=O)c1nnnn1-c1cccc(OC)c1,?,-12%,.,28µM*,8.9µM*
COc1ccc(C(=O)/C=C/c2ccc(OC)c(O)c2)c(F)c1,-7%,-28%,?,0%,14µM*
O=C(Nc1ccccc1N1CCOCC1)c1cccc2c(Br)cccc12,-11%,-15%,?,-4%,5.6µM*
O=C(Nc1cc(F)ccc1F)c1ccc(-n2cncn2)c([N+](=O)[O-])c1,-2%,-7%,-5,13%,-25%
CCOC(=O)C(=CNc1ccccc1Cl)C(=O)OCC,-5%,7%,-61*,-2%,?
O=C(CCn1cnnn1)Nc1ccc(F)cc1,-2%,-5%,-103*!,23%,24%
Cc1ccc(S(=O)(=O)NC2=C(N3CCN(Cc4ccccc4)CC3)C(=O)c3ccccc3C2=O)cc1,-1%,-25%,-65*,-21%,2%
CCOc1cc(CNC2CCCC2)cc(Cl)c1OCc1ccc(F)cc1,1%,13%,-16,.,4µM*
CC(C)(C)c1ccc(C(=O)Nc2ccc([N+](=O)[O-])cn2)cc1,-4%,-13%,-25,-2%,5%
CC(C)c1ccc2[nH]c3c(c2c1)CCC/C3=N\NC(=O)c1ccncc1,-1%,100%,-16,?,0.35µM*
CCN1C[C@@H]2[C@@H]3C(=O)N(Cc4ccccc4)C(=O)[C@@H]3[C@](CC)(C1=O)N2C(=O)c1ccccc1,.,.,-7,17%,17%
Cc1ccc([N+](=O)[O-])cc1S(=O)(=O)Nc1cccc(S(=O)(=O)Nc2ccccc2C(=O)O)c1,.,-25%,26,-18%,22%
COc1cc2c(C#Cc3cccnc3)c(-c3ccsc3)oc(=O)c2cc1OC,.,5%,-33,-17%,6.3µM*
CCOC(=O)c1ccc(NS(=O)(=O)c2ccc3c(c2)n(C)c(=O)n3C)cc1,-7%,46%,-67*!,-9%,-30%
CCc1ccc(NCc2cc3cc4c(cc3n(CC(=O)Nc3ccc(Cl)cc3)c2=O)OCO4)cc1,14%,.,52,-13%,.
CC1=Nc2ccccc2/C1=C\c1sc(Nc2ccc(C)cc2)nc1O,?,10%,-89*,0%,?
O=C(O)c1ccc2c3n(nc2c1)-c1ccc(Cl)cc1CO3,0%,-30%,60,7.9µM*,55%
SMILES,AmpC detergent,AmpC inh no detg,HCMV inh,FMDV antiviral,HCV inh
CCCCN1C(=O)C(CC(=O)NCCCN(C)C)CC(C(=O)N(C)C)=C1C (stereo not drawn),.,.,-11,-22%,.
NCCCC[C@H]1CN=C(N)N1CCCCC1CCCCC1,.,.,-82*,-9%,15%
O=C(CCNC(=O)N1CCn2c1nc1ccccc12)NCc1ccc(F)cc1,?,46%,-34,-17%,10%
Cc1ccc(NC(=O)c2ccc3c(c2)NC(=O)c2ccccc2S3)cc1,7%,.,-71*,?,.
O=C(NN(c1ccccc1)c1ccccc1)c1ccc([N+](=O)[O-])o1,1%,-12%,-93*,0%,?
CSc1nc(-c2ccccc2)cc(C)c1C#N,0%,5%,26,-19%,10µM*
CN(C)S(=O)(=O)c1cccc(NC(=S)N/N=C/c2cccc(O)c2)c1,-2%,-32%,-15,?,7%
Cc1nc(N2CCCC2)ncc1C(=O)NCc1ccccc1Cl,6%,.,-2,1%,.
CCc1ccc(-n2nc(C)c3c(C(=O)Nc4cc(C)ccc4C)cc(C)nc32)cc1,-8%,.,3,7%,.
Cc1cc(CNC(=O)CCN2Cc3cc(Cl)ccc3OC(C)C2)nn1C (stereo not drawn),.,.,.,19%,.
Cc1ccc(-c2ccc(CN3C(CC(C)C)C(=O)N(Cc4cn(CCC5OCCO5)nn4)CCS3(=O)=O)cc2)cc1 (stereo not drawn),.,.,-101*,?,.
N#Cc1cc2c(nc1SCC(=O)O)CCCC2,0%,-20%,-20,-11%,0%
COc1cccc(C(=O)NCC2Cc3cccc(-c4nc(C)cnc4C)c3O2)c1OC (stereo not drawn),.,.,.,-3%,.
COc1cc(CNc2ncnc3c2[nH]c2ccc(C)cc23)cc(OC)c1,3%,-10%,-65*,?,?
CC1=C(CO)C(=O)OC([C@@H](C)C2CC[C@H]3C4C[C@H]5O[C@]56[C@@H](O)C=CC(=O)[C@]6(C)C4CC[C@]23C)C1 (stereo partly drawn),2%,96%,-107*,7.1µM*,?
COC1CCCN(Cc2c(C(=O)N3CCN(C4CCCCC4)CC3)nc3ccccn23)C1 (stereo not drawn),2%,39%,19,27%,-9%
CN(Cc1ccccc1)Cc1cc(=O)oc2ccc3ccccc3c12,.,.,4,-9%,.
O=C(Nc1ccccc1N1CCOCC1)c1ccc2nc[nH]c2c1,-1%,-4%,-19,-15%,?
CC(=NCC1CCCO1)c1c(O)n(-c2ccc(C)cc2)c(=O)[nH]c1=O (stereo not drawn),1%,-13%,11,21%,6%
Fc1ccccc1COc1ccc(Br)cc1CNCc1cccnc1,-5%,29%,-4,?,?
Nc1ccc2nc(-c3ccc(N)c(Cl)c3)[nH]c2c1,?,-17%,5,7%,?
C=CCc1ccc(OCCCN2CCCC(C)C2)c(OC)c1 (stereo not drawn),2%,18%,32,-4%,25µM*
O=C(NNC(=O)c1ccccc1C(=O)O)c1ccc(O)cc1,2%,-24%,-32,2%,13µM*
COC(=O)c1ccccc1NC(=O)c1onc(C)c1Cl,6%,-19%,-3,-14%,-7%
Clc1ccc(C[n+]2cc(-c3ccccc3)n3c2CCC3)cc1Cl,?,25%,-72*,0%,-21%
Cc1cc(NC(=O)c2ccc(Br)c(S(=O)(=O)N3CCCC3)c2)no1,-4%,-5%,-69*,?,?

# Assay outcomes (PubChem)
